The full list was thinned out, with hits kept by preference.
ST2 inh – inhibitors of human ST2 (IL1RL1) binding to IL-33, primary screen, biochemical, AlphaLISA. AlphaLISA ST2-Fc/biotin-IL-33 interaction, 1 h. AID 1259354, 2018. Interleukin-1 receptor-like 1 (Homo sapiens), Q01638. inhibition, % for hits at 17 µM. actives 2.3% (n = 78,000); in the data active = inhibition above about 30%
Target sequence (Q01638 whole entry, looked up): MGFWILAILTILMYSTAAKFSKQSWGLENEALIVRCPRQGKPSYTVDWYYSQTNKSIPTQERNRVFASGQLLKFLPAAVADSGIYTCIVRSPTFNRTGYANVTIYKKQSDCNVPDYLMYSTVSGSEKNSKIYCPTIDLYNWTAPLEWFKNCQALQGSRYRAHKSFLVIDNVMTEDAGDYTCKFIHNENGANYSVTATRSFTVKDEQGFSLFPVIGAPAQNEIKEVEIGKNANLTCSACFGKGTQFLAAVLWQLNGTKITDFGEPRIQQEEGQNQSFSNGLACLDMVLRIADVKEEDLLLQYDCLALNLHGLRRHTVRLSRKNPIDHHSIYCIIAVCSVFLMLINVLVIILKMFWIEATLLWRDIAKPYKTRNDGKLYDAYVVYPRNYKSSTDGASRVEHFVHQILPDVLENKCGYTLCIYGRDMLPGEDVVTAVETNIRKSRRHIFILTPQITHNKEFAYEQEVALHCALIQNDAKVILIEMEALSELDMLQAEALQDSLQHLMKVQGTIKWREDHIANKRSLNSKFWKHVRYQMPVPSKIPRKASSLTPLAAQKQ
* hit, by the source's call; i = inactive; ! = not active in a repeat.

SMILES	ST2 inh
Cc1oc2ccc(OC(=O)c3ccco3)cc2c1C(=O)OC(C)C	i
CCN1/C(=C2/N=C(c3ccccc3)OC2=O)C=Cc2ccccc21	56%*
CC12CC(NC(=O)N1c1cccc(Cl)c1)c1ccccc1O2 (stereo not given)	i
Cn1c(=O)c2c(nc(N3CCOCC3)n2Cc2c(F)cccc2Cl)n(C)c1=O	37%*
CC(C)C[C@@H](NC(=O)C1=C[C@@H](NC(=O)c2cnccn2)[C@@H](O)[C@H](O)C1)C(N)=O	i
O=[N+]([O-])c1cc(C=Nc2cccc(I)n2)ccc1Br	i
CCOC(=O)c1c(NC(=O)CSC#N)sc2c1CCCC2	i
COc1ccc(C2=NN(CC(=O)NC3CC3)C(=O)CC2)cc1	i
CC1=C(C(=O)OC2CCCC2)C(c2ccccc2)C2=C(CCCC2=O)N1 (stereo not given)	i
CCC(C)NC(=O)C1c2cc(OC)c(OC)cc2C(=O)N(C)C1c1ccc(OC)c(OC)c1 (stereo not given)	i
O=C(c1cc([N+](=O)[O-])ccc1N1CCOCC1)N1CCOCC1	i
Cc1ccc(C(=O)Nc2cc(Cl)ccc2C)cc1	i
CC(C(=O)N1CCC(CCC(=O)NCc2cccc(Cl)c2)CC1)n1cncn1 (stereo not given)	i
Cc1cc(Br)cc2c1N(C)C(=O)C2=O	i
CCOC(=O)Cn1c(=O)c2c(nc3n2CCN3c2ccccc2)n(C)c1=O	i
Nc1ccc(-c2nc3ccc(-c4nc5ccc(N)cc5[nH]4)cc3[nH]2)cc1	35%*!
O=C(NC[C@H]1O[C@@H](CO)[C@@H](O)[C@H]1N1CCN(c2ccccc2)CC1)c1ccc(F)c(Cl)c1	i
CCN(CC)C(=NS(=O)(=O)c1cc(C)ccc1C)c1ccccc1	i
CC(C)Sc1oc(-c2ccco2)nc1S(=O)(=O)c1ccc(Br)cc1	i
N#Cc1ccc(/C=C2\NC(=O)N(Cc3ccc(Cl)cc3)C2=O)cc1	30%*
C=CCNC(=O)c1ccc(OC)c([N+](=O)[O-])c1	i
Cc1cccc(C(C(=O)NCC2(CN3CCOCC3)CC2)N(C)C)c1 (stereo not given)	i
COc1cc(Br)cc(/C=C2/NC(=O)NC2=O)c1O	i
CC(=O)NS(=O)(=O)c1ccc(NC(=O)Cn2cnc3c2c(=O)n(C)c(=O)n3C)cc1	i
CCN1CCN(Cc2cnc(S(=O)(=O)CC)n2CCCc2ccccc2)[C@@H](C)C1=O	i
SMILES	ST2 inh
CN(C)c1ccc(/C=C(\C#N)c2ccc([N+](=O)[O-])cc2)cc1	i
CN1CCN(S(=O)(=O)c2ccc([N+](=O)[O-])cc2)CC1	i
CN(C)c1ccc(/C=C/c2nc(=O)c3ccccc3o2)cc1	55%*
FC(F)(F)c1cccc(N2CCN(C3CCCN(C4C5CC6CC(C5)CC4C6)C3)CC2)c1 (stereo not given)	i
Cc1ccc(NC(=O)CSc2cn(CCNC(=O)c3ccc(F)cc3)c3ccccc23)cc1	i
Cc1ccc2nc(N=C(N)NC(=O)Cc3ccc(Cl)cc3)nc(C)c2c1	30%*
CCOc1ccc(N2C(=O)S/C(=C\c3ccc(O)cc3)C2=O)cc1	i
O=C(CCS(=O)(=O)c1cccc2nonc12)NCCc1ccccc1	i
COc1ccc(-c2ccc(/C=C3\C(=O)N(c4cccc(Cl)c4)N=C3C)o2)cc1[N+](=O)[O-]	49%*
COc1ccc([N+](=O)[O-])cc1-n1cccc1	39%*
COc1ccccc1C(=O)Nc1ccc(C)cc1	i
Cc1cc(Sc2nnnn2-c2ccccc2)nc2ccccc12	i
CC[C@H]1CN(C(=O)c2cccnc2N2CCOCC2)CC[C@@]1(C)O	i
CC1CCCCN1CC(O)COc1ccc(C(C)(C)C)cc1 (stereo not given)	i
CC1(C(=O)NC2CCCCCCC2)CCC(=O)N1C1CC1 (stereo not given)	i
Cc1ccccc1C(=O)Nc1cc2cccc([N+](=O)[O-])c2oc1=O	i
C=CCOc1ccc(/C=C2\C(=O)NN(c3cccc(Br)c3)C2=O)cc1OC	34%*
CCOc1ccccc1C1C(C#N)=C(N)Oc2n[nH]c(-c3ccccc3)c21 (stereo not given)	i
Cc1ccc(-c2noc([C@@H]3C[C@H](NS(=O)(=O)c4ccc(C)cc4)CN3C)n2)cc1	i
COc1ccccc1N1CCN(C2CCCN(Cc3cc(C)c(C)o3)C2)CC1 (stereo not given)	i
Cc1cc(Br)ccc1NS(=O)(=O)c1cccc2cccnc12	i
COc1ccc2cc3cc(C(=O)NCCc4ccc(Cl)cc4)oc3nc2c1	i
COc1cccc(CN2CCNC(=O)C2CC(=O)N2CCCC2)c1OC (stereo not given)	i
O=C1OC(c2cccc(I)c2)=N/C1=C\c1ccc([N+](=O)[O-])cc1	i
O=C(NCCC1=CCCCC1)C1C2C=CC3(CN(Cc4cccs4)C(=O)C13)O2 (stereo not given)	i
SMILES	ST2 inh
O=C(CN1CCc2[nH]nc(-c3ccc(Cl)cc3)c2C1)NCc1ccccn1	i
COC(=O)[C@@H]1Cc2ncn(C(C)C)c2CN1S(=O)(=O)c1ccc(OC)cc1	i
CN(C)S(=O)(=O)c1ccc2c(c1)N(CC(=O)NCCN1CCCCC1)C(=O)C1CCCCN21 (stereo not given)	i
CC(C(=O)NC1CCCC1)N(c1ccccc1)S(C)(=O)=O (stereo not given)	i
Cc1cc(C)c(NC(=O)c2ccc(N(C)C)cc2)c(C)c1	i
CSCC(C)N1CCC(Oc2cc(Cl)ccc2C(=O)N2CCCCC2)CC1 (stereo not given)	i
CN1CCc2c(cc(O)c(O)c2Cl)C(c2cccc(Cl)c2)C1 (stereo not given)	39%*
CCC(=O)N1CCc2cc(S(=O)(=O)NC(C(=O)NCC3CCCO3)C(C)C)ccc21 (stereo not given)	i
COc1ccc(CNCc2ccccc2C(F)(F)F)cc1OC	i
Cc1c(N=Cc2cc([N+](=O)[O-])ccc2N(C)C2CCCCC2)c(=O)n(-c2ccccc2)n1C	47%*
COc1ccc(CN2CCN(C/C=C/c3ccccc3)CC2)c(OC)c1OC	i
O=C(CN1CCCCCC1=O)NCCNS(=O)(=O)c1ccc(Cl)cc1	i
CN(C)C[C@H]1O[C@@H](CO)[C@@H](O)[C@H]1N1CCN(c2ccccc2)CC1	i
COc1ccccc1N1CCN(C(=O)CN(c2ccc(C(C)C)cc2)S(C)(=O)=O)CC1	i
CCCCOc1ccc(/C=c2\sc3nc(=O)c(C)nn3c2=O)cc1OC	i
O=C(c1c(F)cccc1F)N1CCN=C1SCc1ccccc1Cl	i
COC(=O)c1c(NC(=O)c2sc3ccccc3c2Cl)sc2c1CCN(C)C2	37%*
CC1=CC(C)(C)Nc2ccc(OC(=O)c3ccc4c(c3)OCO4)cc21	30%*
Cc1ccc(-c2csc(NC(=O)c3cc(=O)c4ccccc4o3)n2)cc1	i
O=C(NCCc1nc(-c2ccccn2)no1)c1ccccc1N1CCOCC1	i
Cc1nc(-c2ccc(O)cc2)cs1	i
Cc1nc2ccc3nc(NC(=O)c4cc(=O)c5ccccc5o4)sc3c2s1	i
O=C(c1ccccc1[N+](=O)[O-])n1c(COc2ccccc2)nc2ccccc21	i
CC1(c2ccccc2)CC(C)(C)N2C(=O)C(=O)c3cccc1c32 (stereo not given)	33%*
CC(C)COC(=O)c1ccc(N2C(=O)C3C4CCC(C4)C3C2=O)cc1 (stereo not given)	i
CCOc1ccc(N=C/C(=C/Nc2ccc(OCC)cc2)c2ccccc2)cc1	36%*
Cc1cccc(NC(c2cccc(F)c2)c2ccc3cccnc3c2O)n1 (stereo not given)	i
CCN(C)c1ccc(/C=C2/C(=O)NN(c3cccc(Br)c3)C2=O)cc1	39%*
